HTT cytoprotect: Huntington cell model cytoprotection by ATP luminescence. PC12 HTT-Q103 induced, cytoprotection, ATP luminescence, 40 h. Potency, µM (titrated, usually from 56.4 µM), actives largely listed as activators. actives 0.14% (n = 230,000); also: nearly all actives have a fitted effect of over 45% in size
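Cells were plated at 1500 per well in phenol red-free DMEM with 5% equine and 5% calf serum. Tebufenozide (100 nM final) and compounds were added, then ATPlite reagent, and luminescence was read.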
HttQ103 aggreg: inhibitors of mutant huntingtin aggregate formation in PC12 cells; PC12 HttQ103-GFP aggregates, Acumen cytometry, 40 h; Potency, µM (titrated, usually from 46.1 µM), actives largely listed as inhibitors; actives 1.1% (n = 220,000); AID 1688; also: nearly all actives have a fitted effect of over 60% in size
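Using laser scanning cytometry, GFP-positive aggregates were counted after lysis of PC12 cells induced with 100 nM tebufenozide to express HTT exon 1 Q103–GFP. Compounds were tested in titration.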
HPGD inh: inhibitors of human 15-hydroxyprostaglandin dehydrogenase (HPGD). P15428. purified HPGD, NADH fluorescence kinetic, PGE2 substrate. Potency, µM, most hits filed as inhibitors. actives 4.3% (n = 150,000). AID 894; active = well fitted inhibition curve with a large enough effect, not every such curve was filed as active; inconclusive = small, poorly fitted or top-dose-only effect, or another doubt; inactive = no such curve, though single readings can be large or run the other way
Target sequence (P15428 whole entry, looked up): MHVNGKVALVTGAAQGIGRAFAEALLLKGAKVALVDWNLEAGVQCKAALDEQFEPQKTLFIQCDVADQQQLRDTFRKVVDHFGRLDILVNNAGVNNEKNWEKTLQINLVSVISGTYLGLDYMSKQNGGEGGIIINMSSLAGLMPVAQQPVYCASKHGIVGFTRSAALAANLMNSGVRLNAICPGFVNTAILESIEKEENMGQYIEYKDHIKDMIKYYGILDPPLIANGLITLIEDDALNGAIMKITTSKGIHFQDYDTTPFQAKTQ
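NADH formation kinetics: reaction with 30 uM PGE2 and 1 mM NAD+ (final), 20 nM enzyme, Tris-HCl pH 8 with Tween 20, after 15 min compound preincubation at room temperature. Fluorescence change, last versus first of five reads.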
ALDH1A1 block: blocks purified human ALDH1A1 activity. P00352. Purified ALDH1A1, NADH fluorescence, propionaldehyde substrate. Potency, µM (series often up to 75.3 µM), most hits filed as inhibitors. actives 7.3% (n = 220,000). AID 1030; active = well fitted inhibition curve with a large enough effect, not every such curve was filed as active; inconclusive = small, poorly fitted or top-dose-only effect, or another doubt; inactive = no such curve, though single readings can be large or run the other way
Target sequence (P00352 whole entry, looked up): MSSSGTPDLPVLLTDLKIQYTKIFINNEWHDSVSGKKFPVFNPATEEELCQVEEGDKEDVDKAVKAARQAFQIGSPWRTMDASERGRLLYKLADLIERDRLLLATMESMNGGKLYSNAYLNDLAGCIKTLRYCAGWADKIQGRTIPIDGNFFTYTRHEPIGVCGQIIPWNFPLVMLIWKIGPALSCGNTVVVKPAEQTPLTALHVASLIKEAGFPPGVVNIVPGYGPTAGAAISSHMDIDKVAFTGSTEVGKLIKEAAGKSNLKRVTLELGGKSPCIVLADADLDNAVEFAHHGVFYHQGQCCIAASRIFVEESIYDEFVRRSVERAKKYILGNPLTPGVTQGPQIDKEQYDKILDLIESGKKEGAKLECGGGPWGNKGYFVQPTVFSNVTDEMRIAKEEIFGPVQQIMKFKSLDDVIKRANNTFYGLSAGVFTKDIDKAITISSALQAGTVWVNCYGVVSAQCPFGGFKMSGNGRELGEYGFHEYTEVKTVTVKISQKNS
KinaseGlo FLuc: counter-screen: inhibitors of Kinase-Glo firefly luciferase | Q27757 | Kinase-Glo luciferase, ATP luminescence, 8 min | Potency, µM (series often up to 38.3 µM), hits mostly inhibitors | actives 0.28% (n = 200,000); also: nearly all actives have a fitted effect of over 60% in size
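Kinase-Glo luciferase light output from ATP and luciferin was measured with 10 uM ATP, within the enzyme's linear range. Buffer: 50 mM imidazole pH 7.2, 50 mM KCl, 7 mM MgCl2, 0.01% Tween 20, 0.05% BSA; luminescence read after 8 min at ambient temperature.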
LMNA splice mod: changes lamin A minigene splicing in HeLa cells. actives 0.01% (n = 200,000). AID 1487. Potency, µM (doses to about 46.1 µM), usual class: inhibitors. HeLa LMNA splicing GFP/RFP minigene ratio, 48 h; active = well fitted inhibition curve with a large enough effect in the signal ratio, with a control signal flat, not every such curve was filed as active; inconclusive = small, poorly fitted or top-dose-only effect, or effect the other way, or a change in a side signal; the % refers to the signal ratio
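S3 HeLa cells stably expressing lamin A-EGFP splicing minigene plus DsRed2, 600 cells/well, 48 h compound exposure at 37C. Laser-scanning cytometry; analysed as GFP (500-530 nm)/RFP (575-640 nm) total intensity ratio; 0.5% DMSO vehicle.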
Of the large screens only hits and unclear results are named; the others gave an inactive call; ! = a repeat was not active. In the library only some 9% were active in any assay of this set; here they are far more common. Unless noted, calls follow the shape of the dose curve; as a rule, active = well fitted curve in the direction sought with a large enough effect; inconclusive = small, poorly fitted or top-dose-only effect, or another doubt; inactive = no such curve, though single readings can be large; an effect the other way counts as inactive or inconclusive.

CCOC(=O)C1=C(C)NC(=O)NC1c1ccc(-c2ccccc2F)o1 (configuration not stated)	ALDH1A1 block 20µM, LMNA splice mod inconclusive
COc1ccc(S(=O)(=O)Nc2nnc(CC(C)(C)C)s2)cc1	ALDH1A1 block 11µM (no result: HTT cytoprotect, HttQ103 aggreg, HPGD inh)
CCCCOC(=O)c1ccc(NC(=S)NC(=O)c2c(Br)c(C)nn2C)cc1	ALDH1A1 block 3.98µM
CCCOc1ccc(N2C(=O)CC(SCc3nc4ccccc4[nH]3)C2=O)cc1 (configuration not stated)	ALDH1A1 block 16µM, LMNA splice mod inconclusive (no result: HPGD inh)
O=C1C2C3C=CC(C4CC34)C2C(=O)N1/N=C/c1ccc(-c2ccc(Cl)cc2[N+](=O)[O-])o1 (configuration not stated)	HttQ103 aggreg inconclusive, HPGD inh inconclusive, ALDH1A1 block inconclusive
Cc1ccc2c(c1)C(=O)C(=O)N2CCCOc1ccccc1	ALDH1A1 block 0.11µM (no result: HPGD inh)
Cc1cc(N2CCOCC2)nc2ccc(NC(=S)NCc3ccc4c(c3)OCO4)cc12	none (no result: HPGD inh, LMNA splice mod)
Nn1c(=O)c2ccccc2n2c(SCc3ccc(C(F)(F)F)cc3)nnc12	HPGD inh 11µM, ALDH1A1 block 22µM
CCc1nc(SCC(=O)Nc2nccs2)c2oc3ccccc3c2n1	none
Cc1cccc2[nH]c3c(N4CCC5(CC4)OCCO5)ncnc3c12	HttQ103 aggreg 22µM, HPGD inh inconclusive, ALDH1A1 block inconclusive, LMNA splice mod inconclusive
COc1ccccc1-n1c(SCC(=O)NC(C)(C)C)nnc1-c1ccco1	HPGD inh 16µM
O=C(Nc1cc(C(F)(F)F)ccc1N1CCOCC1)c1cccc(F)c1	LMNA splice mod inconclusive
CN1C(=O)CC(c2ccco2)Sc2ccccc21 (configuration not stated)	ALDH1A1 block inconclusive
Cc1cccc(CSc2nc3[nH]ncc3c(=O)[nH]2)c1	ALDH1A1 block 8.9µM (no result: HPGD inh)
O=C(Nc1ccc2c(c1)OCO2)Nc1ccccn1	none (no result: HPGD inh, LMNA splice mod)
CCOC(=O)c1ccc(Nc2ncnc3ccccc23)cc1	none (no result: HPGD inh)
O=C(Nc1nnc(-c2ccc(F)cc2)o1)c1cccc([N+](=O)[O-])c1	HttQ103 aggreg 5.62µM, LMNA splice mod inconclusive (no result: HPGD inh)
O=C(c1ccc(Cc2nc3ccccc3[nH]2)cc1)N1CCCCC1	HPGD inh 16µM (no result: HTT cytoprotect, HttQ103 aggreg, LMNA splice mod)
COC(=O)c1ccccc1NC(=O)CSc1nc(N)cc(N)n1	ALDH1A1 block 25µM
COc1ccc(/C=C2\CCn3c2nc2cc(C(=O)O)ccc2c3=O)cc1OC	none (no result: HPGD inh, ALDH1A1 block, KinaseGlo FLuc)
Cc1ccc(OCC(=O)NCc2cccs2)cc1	HPGD inh 22µM
O=C(O/N=C1\C(=O)N(c2ccccc2)c2ccccc21)C1CC1	LMNA splice mod inconclusive (no result: HPGD inh)
COc1cc2c(cc1OC)CN(C(=O)CSc1n[nH]c(N)n1)CC2	ALDH1A1 block inconclusive
COc1ccc(NC(=O)CSc2c(C)n[nH]c2C)cc1	ALDH1A1 block 15.8µM
COc1ccccc1NC(=O)c1ccc(-c2nn(C)c(=O)c3ccccc23)cc1	LMNA splice mod inconclusive (no result: HPGD inh)
CSc1ccccc1-n1nnnc1SCC(=O)Nc1cc(C)ccc1C	ALDH1A1 block 14µM
O=c1cc[nH]c2cccc(Cc3ccccc3)c12	none
O=C(c1cccs1)c1ccc(-c2cccs2)s1	HPGD inh inconclusive, ALDH1A1 block inconclusive, KinaseGlo FLuc 7.9µM, LMNA splice mod inconclusive
CCC(C)(C)n1c(=O)[nH]c2c(c1=O)CCC2	none (no result: HPGD inh, KinaseGlo FLuc)
O=C(O)c1cccc(COc2ccccc2Cl)c1	HPGD inh inconclusive, KinaseGlo FLuc inconclusive
O=C(NCC1CCCO1)c1csc2c1CCCC2 (configuration not stated)	HPGD inh 20µM
Cc1cccc(NC(=S)NC(=O)CC2CC(C)(C)OC2=O)c1 (configuration not stated)	none (no result: HPGD inh)
CN1CCN(C2Cc3ccccc3Sc3ccc(Cl)cc32)CC1 (configuration not stated)	LMNA splice mod inconclusive
Cc1ccc2nc(NC(=O)CSc3ncc(C(=O)Nc4ccc(F)cc4)c(=O)n3C)sc2c1	none (no result: HTT cytoprotect, HttQ103 aggreg, HPGD inh, ALDH1A1 block, KinaseGlo FLuc)
CCOc1ccc(Cl)cc1/C=N/NC(=O)c1ccccc1	none (no result: HTT cytoprotect)
C=CCc1ccc(OCCOCCOc2ccc(C)cc2[N+](=O)[O-])c(OC)c1	HPGD inh inconclusive, ALDH1A1 block 25µM
COc1cccc(-n2c(SCC(=O)N3c4ccccc4CC3C)nnc2-c2ccco2)c1 (configuration not stated)	ALDH1A1 block 25µM
CCn1c(=O)c(C(=O)NNS(=O)(=O)c2ccc(Br)cc2)c(O)c2ccccc21	none (no result: HTT cytoprotect, HttQ103 aggreg, HPGD inh)
O=C(OCC(=O)N1CCCC1)c1ccccc1OCc1ccccc1	none
COc1ccc(-c2nc3c(c4c2C[C@H](c2ccccc2)OC4)CN(C(=O)Nc2cccc(C#N)c2)CC3)c(C)c1	ALDH1A1 block inconclusive, LMNA splice mod inconclusive (no result: HttQ103 aggreg)
COc1ccc(C(CC(=O)Nc2cc(OC)cc(OC)c2)n2cccc2)cc1 (configuration not stated)	none
COc1cc(C(=S)N2CCCCC2)ccc1O	ALDH1A1 block inconclusive
CN1CCN(c2ccc([N+](=O)[O-])cc2/C=N/NC(=O)c2cccc([N+](=O)[O-])c2)CC1	ALDH1A1 block 20µM (no result: HTT cytoprotect)
N#C/C(=C/c1ccc(N2CCCCCC2)o1)c1ccc(Cl)cc1	HPGD inh inconclusive, ALDH1A1 block 7.94µM, LMNA splice mod inconclusive
O=C(COc1cccc(Cl)c1)NNC(=S)Nc1ccccc1	none
Brc1ccc(/C=N/Nc2ccccc2)cc1	HPGD inh inconclusive, LMNA splice mod inconclusive
Cc1cc(C)c2c(c1)N[C@H](c1cccs1)[C@@H]1CCO[C@H]21	none (no result: HPGD inh, KinaseGlo FLuc, LMNA splice mod)
COC(=O)C1=C(C)N(Cc2ccc(C)cc2)C(=O)/C1=C\c1ccc(O)c(OC)c1	HttQ103 aggreg inconclusive, HPGD inh inconclusive, ALDH1A1 block inconclusive, LMNA splice mod inconclusive
COc1ccccc1CN1CC[C@@]2(CCCN(C(=O)c3cnccn3)C2)C1	HTT cytoprotect inconclusive (no result: HttQ103 aggreg, LMNA splice mod)
O=C1C(NS(=O)(=O)c2ccc(Cl)cc2)=C(N2CCCCC2)C(=O)c2ccccc21	HttQ103 aggreg inconclusive, ALDH1A1 block 8.9µM
C/C(=N\NC(=S)NCc1ccccc1)c1ccco1	ALDH1A1 block 32µM (no result: HPGD inh, LMNA splice mod)
COc1ccccc1/C=C(/C(=O)OCC(=O)NCc1ccccc1)c1ccccc1	ALDH1A1 block inconclusive, LMNA splice mod inconclusive (no result: HTT cytoprotect)
CC(C)c1ccc(/C=N/NC(=O)c2nnn(-c3nonc3N)c2CSC2=NCCS2)cc1	ALDH1A1 block 20µM, LMNA splice mod inconclusive (no result: HTT cytoprotect)
O=C(CSc1nnnn1C1CCCC1)c1ccc2c(c1)OCCO2	ALDH1A1 block 3.16µM
CCCCn1c(=O)c2c(O)cc(=O)oc2c2ccccc21	ALDH1A1 block 16µM
Cc1ccc(S(=O)(=O)Nc2cccc3cccnc23)cc1	HttQ103 aggreg 13µM, ALDH1A1 block inconclusive, LMNA splice mod inconclusive
O=C(N/N=C1\CC2CC=CC12)c1ccc(COc2ccccc2)cc1 (configuration not stated)	HPGD inh 22µM, LMNA splice mod inconclusive

Bioassay records as filed in PubChem BioAssay.
